Out of some 6,200 compounds screened, about 2,900 (47%) were called active. So high a share suggests a set chosen from earlier hits. This is one part of the list. Values without a mark were called inactive. Rule as the data show it: active = inhibition above about 50%; inactive = the rest.

This assay is described as follows: Mycobacterium tuberculosis growth inhibition, primary screen (AID 1259343). To be noted: inhibition: at 10 µM, hits give high values; outcome: 10 uM.
For the compound `O=S(=O)(NCc1ccc2c(c1)OCO2)c1ccc(F)c(C(F)(F)F)c1`, the inhibition (commonly the relative decrease from the control value, in per cent) is 26.9%.
With `CCCc1cc(=O)[nH]c(-n2nc(C)cc2NC(=O)c2cccc(F)c2)n1`, the inhibition was 100% (active).
Next, `Cc1nc(COc2ccccc2C(=O)Nc2ccc(Cl)cc2C)cs1`: -36.5%; `COCC(C)NC(=O)c1ccc(CSc2ccccc2)o1` (stereo not drawn): -22.4%; `Cc1cccc(Nc2cc(N3CCN(CCCOc4ccccc4)CC3)ncn2)c1`: 50.3% (active).
To `O=S(=O)(NCc1ncc(-c2ccccc2)o1)N1CCCCCC1` belongs 58.4% (active).
Take `COc1cc(C(=O)NS(=O)(=O)c2ccc(Cl)cc2)ccc1OC(C)C`: the inhibition was 28.1%.
To `NC(=S)COc1ccc(F)cc1` belongs 77.8% (active); to `Cc1nc(-c2cc(Br)cs2)sc1C(=O)O`, 19.5%.
To `Cc1oc(=O)oc1CN1CCN(c2cc3c(cc2F)c(=O)c(C(=O)O)c2n3C(C)S2)CC1` (stereo not drawn) belongs 96.9% (active); to `Cc1ccc(-c2nnc(-c3ccccc3N)[nH]c2=O)cc1C`, 49.2%.
Next, `COC(=O)c1ccc(N2CN=C(c3ccc(C)cc3)NC2=S)cc1`: 87.5% (active); `CCCCCOc1ncnc2c1sc1nc3c(cc12)COC(C)(C)C3`: 51% (active); `Brc1ccc(CSc2nc3ncccc3[nH]2)cc1`: 34%.
In the case of `CC(NC(=O)COc1ccccc1F)C1CC2CCC1C2` (stereo not drawn), the inhibition is 95.6% (active).
Next, `Fc1ccc(F)c(NC(=S)NC2CCCCC2)c1`: 42%; `Brc1ccc(-c2ccc(Br)cc2)cc1`: 38.3%; `O=c1[nH]nc(SCc2ccccc2)c(=S)[nH]1`: 85.6% (active).
With `CCc1cc(=O)[nH]c(-n2nc(C)cc2NC(=O)Cc2cccs2)n1`, the inhibition was 101% (active).
With `CC1(C)OC(=O)C(=CNc2ccc3ccccc3c2)C(=O)O1`, the inhibition was 20.6%.
Next, `Fc1ccc(OCc2nnc(-c3ccc(Br)cc3)o2)cc1`: -26.1%; `O=S(=O)(CCCOc1ccc2c(c1)OCO2)N1CCCCC1`: 88.8% (active).
Consider `O=C(C1CCC1)N1CCC(CCc2ccc(-c3ccccc3)cc2)CC1`, for which the inhibition is 44.8%.
For `O=C(NCCn1nc(-c2cccnc2)ccc1=O)Nc1ccc(C(F)(F)F)cc1`, the inhibition was 18.6%.
Regarding `CN(Cc1cnn(-c2ccc(F)cc2)c1)c1nncc(-c2ccccc2)n1`, the inhibition result was “inactive”.
To `CCCCCCCCNC(=O)c1ccc(Br)o1` belongs 74.9% (active); to `COc1cccc(NC(=O)c2c[nH]c3c(c(C)nn3-c3ccccc3)c2=O)c1`, 90.4% (active).
Next, `CC1=CC(=O)c2c(O)cccc2C1=O`: 102% (active).
With `CN(Cc1ccc(-n2cccn2)cc1)S(=O)(=O)c1cccs1`, the inhibition is 10.7%.
Next, `CCC(=O)O[C@H]1CCC2C3CCc4cc(O)ccc4C3CC[C@@]21C` (stereo partly drawn): 46.7%.
Next, `Cc1ccc(-n2nc(C(=O)c3ccc(Cl)cc3)c(N)c(C#N)c2=O)cc1`: 94.6% (active); `Cc1ccc(-c2nc(CN3CCOC(c4ccccc4)C3)cs2)o1` (stereo not drawn): 29.6%.
To `Nc1ncc([N+](=O)[O-])c(Sc2nc3ccccc3s2)n1` belongs -52.4%; to `O=C(O)COc1c(I)cc(Cl)c2cccnc12`, 94.3% (active); to `CCc1ccc(-c2noc(CSc3nnc(-c4ccc5c(c4)OCO5)o3)n2)cc1`, -23.7%.
`O=c1c2c3nc4ccccc4nc3n(C3CCCC3)c2ncn1Cc1ccco1`: the inhibition was -15.8%.
To `O=c1c(Cl)c(NCC2CCC2)cnn1-c1ccc(Cl)cc1` belongs 58% (active); to `Cc1ccc(NC(=O)N2CCN(CCCOC(c3ccc(Cl)cc3)c3ccc(Cl)cc3)CC2)cc1`, -2.85%.
Take `CCCc1cnc(-c2ccc(C)c3ncccc23)nc1`: the inhibition is 8.84%.
Next, `O=C1CCCCC1Sc1nnnn1-c1ccc(O)cc1` (stereo not drawn): 41%.
Next, `COc1ccc(-c2cc(NC(=O)C3CC3)ccc2OC)cc1`: 93.7% (active); `COc1ccc(S(=O)(=O)Nc2ccc3c(c2)OC(F)(F)O3)cc1`: 33%.
To `Cn1nc(C(=O)Nc2ccc(-c3nccs3)cc2)ccc1=O` belongs 85.9% (active).
For the compound `O=C(COC(=O)c1cc2c(s1)CCC2)NCCN1C(=O)CSC1=O`, the inhibition is 71.9% (active).
Next, `OC(c1ccccc1)c1ncc(-c2ccc(Oc3ccccc3)cc2)[nH]1` (stereo not drawn): 36.3%.
To `CN1/C(=C/C(=O)Nc2ccc(Cl)cc2)C(C)(C)c2ccccc21` belongs 1.72%; to `Oc1cc(OCCN2CCN(Cc3ccc4c(c3)OCO4)CC2)ccc1-c1[nH]ncc1-c1ccccc1`, 81.6% (active); to `Cc1cc(NC(=O)c2ccc(Cl)cc2)n(-c2nc3c(c(=O)[nH]2)CCC3)n1`, 101% (active).
Regarding `CC1Cc2ccccc2N1Sc1ccc([N+](=O)[O-])cc1` (stereo not drawn), the inhibition is 58.6% (active).
To `Cn1c(SC2CCCc3ccccc32)nnc1-c1ccco1` (stereo not drawn) belongs 27.9%; to `CCCc1cc(Nc2ccc(NC(C)=O)cc2)n2ncc(-c3ccccc3)c2n1`, -6.07%; to `CCCOc1ccc(Cn2c(=O)oc3ccc(C)cc32)cc1`, 67.2% (active).
To `O=S(=O)(NCCCNS(=O)(=O)c1ccc(Cl)cc1)c1ccc(Cl)cc1` belongs -18.2%; to `Cc1nc2c(-c3ccccc3)c[nH]n2c(=O)c1C`, 23.2%.
To `COC(=O)COc1cc(Cl)c(Cl)cc1Cl` belongs 77.4% (active); to `COCC(C)Nc1ncnc2c1c(-c1ccccc1)cn2-c1ccc(OC)cc1` (stereo not drawn), -15.1%; to `O=C(Nc1nc2ccc3ccccc3c2s1)c1ccccc1`, 61.4% (active).
As to `CCC(=O)Nc1cc(-c2cccs2)nn1-c1nc(C)cc(=O)[nH]1`, the inhibition was 99.9% (active).
Next, `N#CC(C#N)=C(C=Cc1ccc(OC(F)F)cc1)C1CC1`: -8.38%; `C=CCN=c1scc(-c2ccc(Br)cc2)n1N=Cc1cccnc1`: -5.61%.
To `CC(C)S(=O)(=O)c1ccc(C(=O)Nc2onc3c2CCC3)cc1` belongs 84.8% (active); to `CC(C)n1c(=O)[nH]c2ccccc21`, 19.6%.
For `CCCCOc1ccc(C(=O)Nc2cc(C)nn2-c2nc(C)c(C)c(=O)[nH]2)cc1`, the inhibition is 16.8%.
Next, `COc1ccc(-c2noc(CN3CCC(c4nc5ccccc5o4)CC3)n2)cc1`: 81.3% (active); `O=C(c1ccc(N2CCCCC2)c([N+](=O)[O-])c1)N1CCc2ccccc21`: 23.8%.
Next, `CC(C)c1nnc(SCc2cccnc2)c2c1cnn2-c1ccc(F)cc1`: 48%.
Next, `Cc1cccc(C(=O)NC(=NCCN2CCCC2)OCC(C)C)c1`: 5.15%; `CCCSc1ncccc1C(=O)Nc1ccc(-c2ccccc2)cc1`: 89.9% (active).

The values are drawn from PubChem BioAssay AID1259343 (VanderVen Lab, College of Veterinary Medicine, Cornell …, 2017).
